TDP1 cell CPT – growth inhibition of DT40 Tdp1-/-;hTDP1 cells with camptothecin (screen for TDP1 inhibitors); Potency, µM (titrated, usually from 46.2 µM), inactives show at the highest dose activity change, negative = growth inhibition, hits mostly inhibitors; actives 12% (n = 420,000); chicken DT40 Tdp1-/-;hTDP1 cells + 20 nM CPT, ATP luminescence, 48 h; also: potency is read from the fitted curve at half-maximal effect; % is scaled to controls: 0 for no effect and ±100 for the full control effect; nearly all actives have a fitted effect of over 55% in size
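Chicken DT40 Tdp1-/- cells complemented with human TDP1, 400 cells/well, exposed to compounds plus 20 nM camptothecin for at least 48 h at 37 C; viability read as ATP content by CellTiter-Glo luminescence.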
IL1B secr inh – blocks inflammasome-driven IL-1 beta release; THP-1 LPS/ATP IL-1B secretion, AlphaLISA, 16 h; active compounds read low; activity change, % at 57.5 µM; actives 4.7% (n = 360,000); in the data active = activity change below about -50%; inconclusive = mostly about -30% to -49%; also: % is scaled to controls: 0 for no effect and ±100 for the full control effect
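THP-1 cells pretreated 1 hr with compounds (up to 57.5 uM final), then stimulated with LPS (250 ng/mL final) plus ATP (1.25 mM final); secreted IL-1B measured by AlphaLISA after 16 hr, decreased signal indicating inhibition.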
HepG2 tox – kills HepG2 cells in TGF-b inhibitor counter-screen | HepG2 CAGA-GFP viability, ATP luminescence, 18 h | Potency, µM (highest dose often 46.1 µM), inactives show top-dose activity change, negative = cytotoxicity, hits mostly cytotoxic | actives 0.76% (n = 410,000) | AID 588856; also: potency is read from the fitted curve at half-maximal effect
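CellTiter-Glo luminescence gave cytotoxicity after 18 hours at 37 degrees C. The cells were HepG2 CAGA-GFP in 1% FBS DMEM, stimulated with 500 pg/mL TGF-beta after compound addition. %Activity was normalised to no-cell wells (complete cell-killing) and DMSO (no toxicity), and curves were fitted and classified.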
TGFb SMAD3 inh – inhibitors of TGF-b signaling. actives 1.2% (n = 410,000). Potency, µM (highest dose often 46.1 µM), inactives show at the top dose activity, negative = inhibition, most hits filed as inhibitors. HepG2 CAGA-GFP TGF-b/SMAD3 reporter, GFP fluorescence, 18 h; TGF-beta stimulated, 500 pg/mL final; also: potency is read from the fitted curve at half-maximal effect; % is scaled to controls: 0 for no effect and ±100 for the full control effect; nearly all actives have a fitted effect of over 65% in size
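GFP signal (ex488/em500-530) from TGF-beta-stimulated HEPG2 CAGA-GFP cells, 500 pg/mL final, 18 h at 37 degrees C in DMEM plus 1% FBS, normalized to unstimulated and DMSO-stimulated controls.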
TDP1 cell noCPT – qHTS for Inhibitors of human tyrosyl-DNA phosphodiesterase 1 (TDP1): qHTS in cells in absence of CPT; DT40 Tdp1-/- hTDP1 cells, no CPT, ATP luminescence, 48 h; AID 686978, 2013; actives 15% (n = 420,000); Potency, µM (doses to about 46.2 µM), for the others: at the top dose activity change, negative = growth inhibition, usual class: inhibitors; also: potency is read from the fitted curve at half-maximal effect; % is scaled to controls: 0 for no effect and ±100 for the full control effect; nearly all actives have a fitted effect of over 55% in size
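No-CPT arm: Tdp1-/-;hTDP1 DT40 cells (400/well) plus compounds, incubated ≥48 hr at 37 °C. Readout CellTiter-Glo luminescence.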
TDP1 block – TDP1 (human) enzyme inhibition | Potency, µM (series often up to 130 µM), without a hit: at the highest dose activity change, negative = inhibition, actives largely listed as inhibitors | AID 485290 | actives 0.28% (n = 350,000) | recombinant TDP1, AlphaScreen DNA substrate cleavage | Q9NUW8; also: potency is read from the fitted curve at half-maximal effect; % is scaled to controls: 0 for no effect and ±100 for the full control effect; nearly all actives have a fitted effect of over 40% in size
Target sequence (Q9NUW8 whole entry, looked up): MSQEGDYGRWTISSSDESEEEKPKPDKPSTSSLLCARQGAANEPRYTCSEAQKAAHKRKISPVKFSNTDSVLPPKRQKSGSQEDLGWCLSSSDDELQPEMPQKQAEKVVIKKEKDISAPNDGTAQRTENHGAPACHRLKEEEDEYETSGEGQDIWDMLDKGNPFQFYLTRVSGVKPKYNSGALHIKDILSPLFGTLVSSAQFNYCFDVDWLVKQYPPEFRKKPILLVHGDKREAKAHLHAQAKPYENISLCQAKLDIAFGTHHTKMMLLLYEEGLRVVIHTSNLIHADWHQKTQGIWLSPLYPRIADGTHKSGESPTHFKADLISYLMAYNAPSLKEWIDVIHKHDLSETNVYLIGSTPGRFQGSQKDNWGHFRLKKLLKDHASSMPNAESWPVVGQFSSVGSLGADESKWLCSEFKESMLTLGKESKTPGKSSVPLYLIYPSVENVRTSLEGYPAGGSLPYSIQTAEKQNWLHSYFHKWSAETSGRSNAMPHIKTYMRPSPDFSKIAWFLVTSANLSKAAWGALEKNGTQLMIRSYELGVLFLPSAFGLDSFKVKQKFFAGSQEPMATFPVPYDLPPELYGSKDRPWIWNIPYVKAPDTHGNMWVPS
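Enzyme-compound mixtures sat 15 min at room temperature, followed by a 5 min reaction with 15 nM final substrate and 10 min with AlphaScreen beads. Recombinant human Tdp1 was used at 1 nM final.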
An asterisk follows results filed as active; ? = inconclusive; / = no result shown; [ ] = remark or other dose. Most compounds without a hit are left out; they make up all but 18% or so of the library. Unless noted, calls follow the shape of the dose curve; as a rule, active = well fitted curve in the direction sought with a large enough effect; inconclusive = small, poorly fitted or top-dose-only effect, or another doubt; inactive = no such curve, though single readings can be large; an effect the other way counts as inactive or inconclusive.

SMILES | TDP1 cell CPT | IL1B secr inh | HepG2 tox | TGFb SMAD3 inh | TDP1 cell noCPT | TDP1 block
CCc1cccc(NC(=O)COC(=O)/C=C/c2cccs2)c1 | -6% | 1 | 5% | -8% | -14% | -13%
Cc1ccccc1-c1nc(SCC(=O)NCc2ccc(F)cc2)c2c(=O)n(C)c(=O)n(C)c2n1 | 5% | / | 3% | -19% | 6% | 3%
COc1ccc2cc3cc(C(=O)NCCc4ccccc4)sc3nc2c1Cl | 12µM* | / | -6% | -2% | 16µM* | -1%
CSCCC(c1nc2ccccc2[nH]1)n1c(=O)c(-c2cc3ccccc3[nH]2)nc2ccccc21 (stereo unspecified) | ? | -17 | / | / | ? | /
CCc1ccc(/C=N\NC(=O)c2ccc(Br)o2)s1 | ? | -8 | -2% | -23% | 23µM* | 3%
COc1ccc(CCN(C)C(=O)CN2C(=O)NC3(CCCc4ccccc43)C2=O)cc1OC (stereo unspecified) | 1% | -10 | -62% | -5% | -10% | /
C[C@@]12CCC(=O)C=C1CC[C@@H]1[C@@H]2[C@H](O)C[C@]2(C)[C@@H]1CC[C@]2(O)C(=O)CO | / | / | / | / | / | 13%[21 µM]
CCN(CC)S(=O)(=O)c1ccc(NC2c3ccccc3C(=O)N2Cc2ccc3c(c2)OCO3)cc1 (stereo unspecified) | 16µM* | -16 | -15% | -12% | ? | 3%
Cc1ccc(N2CCN(C(CCc3ccccc3)C(=O)Nc3c(C)cccc3C)CC2)cc1 (stereo unspecified) | ? | -14 | / | / | 15µM* | /
O=c1oc(-c2ccc([N+](=O)[O-])cc2)nc2ccc(O)cc12 | -2% | -68* | 3% | 10% | -16% | 5%
COC(CNC(=O)c1ccc2c(c1)nc(C)n2-c1cccc(C)c1)OC | 5% | 17 | 2% | 1% | -20% | /
O=C(CCc1ccccc1)Nc1ccc(Cl)cn1 | 5.8µM* | 0 | 2% | -15% | 3.3µM* | 4%
COc1cccc(N2C(C(C)=O)=NN(c3ccccc3)C2c2ccc(N3CCOCC3)cc2)c1 (stereo unspecified) | 18µM* | 5 | -26% | 7% | 16µM* | -5%
O=C(COC(=O)/C=C/c1cccs1)Nc1cccc(S(=O)(=O)N2CCCC2)c1 | 13µM* | 4 | -3% | 12% | 23µM* | 6%
O=C(O)c1ccc(Cl)c(S(=O)(=O)NC(Cc2ccccc2)C(=O)O)c1 (stereo unspecified) | -8% | 18 | -6% | 1% | -15% | 2%
CSCCC(NC(=O)COc1ccccc1)C(=O)NC1CCC(C)CC1 (stereo unspecified) | ? | -12 | 3% | -2% | ? | 2%
COc1ccc(/C=N/NC(=O)c2ccccc2Cl)cc1CSc1nc2ccccc2s1 | 5.8µM* | 50 | -14% | -5% | 4.6µM* | 4%
CCc1ccc(CN(Cc2cn[nH]c2-c2ccc(OC)cc2)C(=O)Nc2ccc(C)c(F)c2)cc1 | 21µM* | / | -43% | 10µM* | 18µM* | 6%
O=C(Cn1c(-c2ccccc2)c[n+]2ccsc12)c1ccc([N+](=O)[O-])cc1 | 23µM* | 6 | -32% | ? | 23µM* | 5%
COc1ccc(NC(=O)c2ccc(-n3c(C)ccc3C)cc2)c(OC)c1 | ? | -75* | 3% | 1% | ? | -10%
Cc1cc(O)c(C(=O)/C=C/c2ccccc2Br)c(=O)o1 | ? | -77* | -20% | -11% | ? | /
N#Cc1cc2cc3c(cc2nc1SCC(=O)N1CCCC1)OCCO3 | -22% | 10 | -34% | 2% | -11% | 0%[0.0935 µM]
CCn1c(=O)c(C(=O)Nc2ncccc2O)c(O)c2ccccc21 | 13% | 10 | -25% | 4% | -2% | /
O=C(N/N=C/c1cccc(Oc2ccc([N+](=O)[O-])cc2[N+](=O)[O-])c1)c1cncc(Br)c1 | ? | -4 | -25% | -4% | 18µM* | 0%
Cc1noc(C)c1NC(=O)Nc1ccc2c(c1)C(=O)N([C@H](C)CO)C[C@@H](C)[C@@H](CN(C)S(=O)(=O)c1cn(C)cn1)OCCCC[C@H](C)O2 | -2% | -4 | -21% | -2% | 1% | /
SMILES | TDP1 cell CPT | IL1B secr inh | HepG2 tox | TGFb SMAD3 inh | TDP1 cell noCPT | TDP1 block
CCOC(=O)c1cc(NC(=O)c2ccccc2)c(=O)n2c1oc1ccc(Cl)cc12 | -23% | / | 2% | 0% | ? | 0%
COCCn1c(CN2CCN(C(c3ccccc3)c3ccccc3)CC2)nc2c1c(=O)n(C)c(=O)n2C | ? | 22 | 3% | 6% | 16µM* | /
CC(C)(C)c1ccc(-c2nc3c(C#N)c(-c4ccc5c(c4)OCO5)ccn3n2)cc1 | 18µM* | 41 | -11% | -19% | 13µM* | 2%
CN(C)c1cc2c(c(N(C)C)c1)C(=O)c1ccccc1C2=O | ? | -50* | -28% | -5% | ? | -9%
CC1=C(c2ccc(C)c(C)c2)S(=O)(=O)N=C1N1CCC(C(=O)NCc2ccc(C)o2)CC1 | 4% | / | 2% | 0% | -17% | -3%
CCc1cccc(-n2c(=O)c3cccnc3n2CC(=O)Nc2ccc(OC)c(Cl)c2)c1 | 21µM* | / | -4% | -15% | 26µM* | 5%
CCS(=O)(=O)c1nc2ccccc2n1CC(=O)Nc1ccccc1C(=O)OC | -1% | / | -40% | -4% | -6% | 4%
CC(=O)c1ccc(NC(=O)CCc2c(C)nc3cc(-c4ccc(Cl)cc4)nn3c2C)cc1 | ? | / | -4% | -7% | 6.5µM* | -1%
O=C(Cc1cccs1)NC1C(=O)N2C(C(=O)[O-])=C(C[n+]3ccccc3)CSC12 (stereo unspecified) | / | / | / | / | / | 2.2µM*
CC(C)C[C@@H](CC(=O)N[C@@H](CCC(=O)O)CC(=O)O)NC(=O)[C@@H]1CNCC[C@H]1NC(=O)C[C@@H](NC(=O)C[C@H](Cc1c[nH]c2ccccc12)NC(=O)[C@@H]1CCCC[C@H]1N)C(C)C | / | / | / | / | / | 3%
Cc1ccc2[nH]c(=O)c(CN(Cc3cccs3)C(=S)NCc3ccco3)cc2c1 | ? | 0 | -3% | -5% | 16µM* | 3%
Cc1ccc(S(=O)(=O)NCCc2nnc3ccc(SCc4cccc(F)c4)nn23)cc1 | 15µM* | / | -40% | ? | 23µM* | 8%
O=C(Nc1ccncc1)c1ccc(NS(=O)(=O)c2cccc(F)c2)cc1 | ? | 35 | 0% | ? | 21µM* | 2%
COc1cccc(S(=O)(=O)Nc2ccc(C(=O)Nc3ccncc3)cc2)c1 | 13µM* | 12 | -14% | ? | ? | 3%
